In PubChem BioAssay (NCI):
The panel holds about 79,000 compounds, 15% with a hit somewhere; the sample as a whole holds those more often. Unmarked numbers belong to inactive results. The source made the active and inactive calls. Cut-off read from the data, not from the text of the source: active = growth inhibition above about 70%; inactive = the rest.

Legend:
[1] = NCI Yeast Anticancer Drug Screen. Data for the rad52 strain (AID 147);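 note: 0% = growth of vehicle-treated control cultures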; details: S. cerevisiae rad52 mutant growth inhibition, hits give high values
How it was run: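 Read-out: growth inhibition versus vehicle-treated controls. Cells were a DNA repair-deficient yeast strain treated with compounds.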

[2] = NCI Yeast Anticancer Drug Screen. Data for the wt1 strain (AID 149);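 note: 0% = growth of vehicle-treated wt1 cultures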; details: S. cerevisiae wt1 strain (SPY 50644) growth inhibition, hits give high values
How it was run: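 Vehicle-normalised growth inhibition; strain wt1; compound exposure.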

[3] = NCI Yeast Anticancer Drug Screen. Data for the rad50EPP+ strain (AID 151);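 note: 0% = growth of vehicle-treated control cultures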; details: S. cerevisiae rad50 mutant strain, hits give high values
How it was run: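 Growth inhibition read against vehicle controls in rad50EPP+ yeast, a strain altered in DNA damage repair, after compound exposure.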

[4] = NCI Yeast Anticancer Drug Screen. Data for the mgt1 strain (AID 153); details: S. cerevisiae mgt1 mutant growth inhibition, hits give high values
How it was run: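 mgt1 yeast grown with test compound; read-out is growth inhibition versus vehicle-treated cultures.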

[5] = NCI Yeast Anticancer Drug Screen. Data for the rad50 strain (AID 155);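 note: 0% = growth of vehicle-only cultures of the same strain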; details: S. cerevisiae rad50 strain growth inhibition, hits give high values
How it was run: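 A DNA repair-deficient yeast mutant serves as the test organism; compound-induced growth inhibition is calculated against vehicle-treated cells.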

[6] = NCI Yeast Anticancer Drug Screen. Data for the mec2-1 strain (AID 157); details: S. cerevisiae mec2-1 strain, hits give high values
How it was run: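 Yeast mec2-1 mutant treated with compound. Readout: growth inhibition vs vehicle controls.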

[7] = NCI Yeast Anticancer Drug Screen. Data for the rad14 strain (AID 159);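 note: 0% = growth of vehicle-treated control cultures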; details: S. cerevisiae rad14 strain growth inhibition, hits give high values
How it was run: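 Vehicle-treated cultures served as the baseline for growth inhibition of a DNA repair-mutant yeast strain exposed to each compound.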

[8] = NCI Yeast Anticancer Drug Screen. Data for the sgs1 mgt1 strain (AID 161);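 note: 0% = growth of cultures given vehicle only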; details: S. cerevisiae sgs1 mgt1 strain, hits give high values
How it was run: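 Mutant yeast exposed to compound; growth scored against vehicle-only wells.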

[9] = NCI Yeast Anticancer Drug Screen. Data for the CLN2oe strain (AID 163);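 note: 0% = growth of vehicle-only control cultures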; details: S. cerevisiae CLN2oe strain, hits give high values
How it was run: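 Read-out: yeast growth inhibition, expressed relative to vehicle-only controls. The strain bears an engineered cell-cycle alteration.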

[10] = NCI Yeast Anticancer Drug Screen. Data for the cln2 rad14 strain (AID 165);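 note: 0% = growth equal to vehicle treated cultures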; details: S. cerevisiae cln2 rad14 strain, hits give high values
How it was run: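 cln2 rad14 yeast strain; compound exposure; growth inhibition read vs vehicle controls.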

[11] = NCI Yeast Anticancer Drug Screen. Data for the bub3 strain (AID 167); details: S. cerevisiae bub3 mutant strain, hits give high values
How it was run: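 Inhibition values come from growth of compound-treated mutant yeast normalised to vehicle-treated controls.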

[12] = NCI Yeast Anticancer Drug Screen. Data for the wt2 strain (AID 169);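 note: 0% = growth of vehicle-treated yeast cultures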; details: S. cerevisiae wt2 strain growth inhibition, hits give high values
How it was run: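 Read-out: growth inhibition versus vehicle-treated control cultures after compound exposure of the yeast strain.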

[13] = NCI Yeast Anticancer Drug Screen. Data for the sgs1 strain (AID 173);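 note: 0% = growth of vehicle-only control cultures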; details: S. cerevisiae sgs1 mutant, hits give high values
How it was run: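 Read-out: yeast growth inhibition relative to vehicle controls, following compound exposure of a strain with a defined DNA repair/cell cycle alteration.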

[14] = NCI Yeast Anticancer Drug Screen. Data for the mlh1 rad18 strain (AID 175); details: S. cerevisiae mlh1 rad18 strain growth inhibition, hits give high values
How it was run: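 Yeast w/ defined DNA-repair lesions; compound exposure; growth vs vehicle controls → % inhibition.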

[15] = NCI Yeast Anticancer Drug Screen. Data for the rad18 strain (AID 177); details: S. cerevisiae rad18 mutant growth inhibition, hits give high values
How it was run: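 Readout: growth inhibition vs vehicle controls. Cells: genetically altered yeast strain, DNA repair defect.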

[16] = at 5.0 µM (retest, dose inferred, filed as 0.5)
[17] = at 50.0 µM (retest, dose inferred, filed as 5.0)

CCOP(=O)(CC(C)P(=O)(OCC)OCC)OCC.C[CH2][Sn]([Cl])([Cl])[CH2]C (stereo not drawn)
growth inhibition ([1]; at 1.2 µM): -4%
growth inhibition ([1]; at 3.7 µM): -1%
growth inhibition ([1]; at 11.0 µM): 19%
growth inhibition ([1]; at 33.0 µM): 79% (active)
growth inhibition ([1]; at 100.0 µM): 94% (active)
growth inhibition ([2]; at 1.2 µM): 0%
growth inhibition ([2]; at 3.7 µM): 3%
growth inhibition ([2]; at 11.0 µM): 12%
growth inhibition ([2]; at 33.0 µM): 76% (active)
growth inhibition ([2]; at 100.0 µM): 93% (active)
growth inhibition ([3]; at 1.2 µM): -1%
growth inhibition ([3]; at 3.7 µM): 1%
growth inhibition ([3]; at 11.0 µM): 5%
growth inhibition ([3]; at 33.0 µM): 4%
growth inhibition ([3]; at 100.0 µM): 4%
growth inhibition ([4]; at 1.2 µM): -3%
growth inhibition ([4]; at 3.7 µM): -1%
growth inhibition ([4]; at 11.0 µM): 4%
growth inhibition ([4]; at 33.0 µM): 67%
growth inhibition ([4]; at 100.0 µM): 95% (active)
growth inhibition ([5]; at 1.2 µM): -7%
growth inhibition ([5]; at 3.7 µM): -15%
growth inhibition [5, 16]: 16%
growth inhibition ([5]; at 11.0 µM): -2%
growth inhibition ([5]; at 33.0 µM): 71% (active)
growth inhibition [5, 17]: 14%
growth inhibition ([5]; at 50.0 µM): 82.7% (active)
growth inhibition ([5]; at 100.0 µM): 92% (active)
growth inhibition ([6]; at 1.2 µM): 1%
growth inhibition ([6]; at 3.7 µM): 4%
growth inhibition [6, 16]: 1%
growth inhibition ([6]; at 11.0 µM): 14%
growth inhibition ([6]; at 33.0 µM): 69%
growth inhibition [6, 17]: 18%
growth inhibition ([6]; at 50.0 µM): 85.4% (active)
growth inhibition ([6]; at 100.0 µM): 93% (active)
growth inhibition ([7]; at 1.2 µM): -3%
growth inhibition ([7]; at 3.7 µM): 1%
growth inhibition ([7]; at 11.0 µM): 4%
growth inhibition ([7]; at 33.0 µM): 19%
growth inhibition ([7]; at 100.0 µM): 76% (active)
growth inhibition [8, 16]: 11%
growth inhibition [8, 17]: 4%
growth inhibition ([8]; at 50.0 µM): 68.2%
growth inhibition ([9]; at 1.2 µM): -6%
growth inhibition ([9]; at 3.7 µM): -5%
growth inhibition ([9]; at 11.0 µM): 7%
growth inhibition ([9]; at 33.0 µM): 72% (active)
growth inhibition ([9]; at 100.0 µM): 93% (active)
growth inhibition [10, 16]: 6%
growth inhibition [10, 17]: 52%
growth inhibition ([10]; at 50.0 µM): 50.1%
growth inhibition ([11]; at 1.2 µM): -2%
growth inhibition ([11]; at 3.7 µM): 1%
growth inhibition [11, 16]: -9%
growth inhibition ([11]; at 11.0 µM): 5%
growth inhibition ([11]; at 33.0 µM): 55%
growth inhibition [11, 17]: 53%
growth inhibition ([11]; at 50.0 µM): 84.1% (active)
growth inhibition ([11]; at 100.0 µM): 91% (active)
growth inhibition ([12]; at 1.2 µM): -1%
growth inhibition ([12]; at 3.7 µM): -2%
growth inhibition ([12]; at 11.0 µM): 2%
growth inhibition ([12]; at 33.0 µM): 76% (active)
growth inhibition ([12]; at 100.0 µM): 94% (active)
growth inhibition ([13]; at 1.2 µM): -8%
growth inhibition ([13]; at 3.7 µM): 4%
growth inhibition ([13]; at 11.0 µM): 14%
growth inhibition ([13]; at 33.0 µM): 85% (active)
growth inhibition ([13]; at 100.0 µM): 95% (active)
growth inhibition [14, 16]: -2%
growth inhibition [14, 17]: 28%
growth inhibition ([14]; at 50.0 µM): 62.7%
growth inhibition ([15]; at 1.2 µM): -2%
growth inhibition ([15]; at 3.7 µM): 4%
growth inhibition ([15]; at 11.0 µM): 24%
growth inhibition ([15]; at 33.0 µM): 75% (active)
growth inhibition ([15]; at 100.0 µM): 92% (active)
